Assay results taken from the supplement of paper PMC10849652.
Targets with a hit are over-represented here; the source holds about 8,800 in all. About 0.5% of all pairs of compound and target were hits.

Experiments:
Assay in all cases: log2 fold change, soluble protein after heating vs DMSO (PISA); higher = thermal stabilisation; K562 lysate, 10 uM; active = over 0.2 and 3.5 SD of the protein, either way, in both replicates (recomputed)
nilotinib = compound: Cc1cn(-c2cc(NC(=O)c3ccc(C)c(Nc4nccc(-c5cccnc5)n4)c3)cc(C(F)(F)F)c2)cn1 [nilotinib]
Method in brief: (§1)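 A 30 min treatment with 10 μM compound was applied to crude K562 extract at 1 mg/mL protein in PBS pH 7.4 with 1 mM MgCl2. Heating for 3 min spanned 48°C-58°C, after which aliquots were pooled, adjusted to 0.5% NP-40 at 4°C and spun at 21,000xg for 90 min. TMTpro 16plex LC-MS/MS of the supernatant, with channel sums equalised, gave values recorded as log-two fold change in thermal stability against solvent controls, from duplicates.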

[1] = compound: Cc1nc(Nc2n[nH]c3c2CN(C(=O)N[C@H](CN(C)C)c2ccccc2)C3(C)C)c2sccc2n1
Method in brief: as §1

dasatinib = compound: Cc1nc(Nc2ncc(C(=O)Nc3c(C)cccc3Cl)s2)cc(N2CCN(CCO)CC2)n1 [dasatinib]
Method in brief: as §1

[2] = compound: Cc1ncc(-c2ccnc(Nc3ccc(S(C)(=O)=O)cc3)n2)n1C(C)C
Method in brief: as §1

[3] = compound: Cn1cc(-c2ccc3c(c2)CCN3C(=O)Cc2cccc(C(F)(F)F)c2)c2c(N)ncnc21
Method in brief: as §1

quisinostat = compound: Cn1cc(CNCC2CCN(c3ncc(C(=O)NO)cn3)CC2)c2ccccc21 [quisinostat]
Method in brief: as §1

tipifarnib = compound: Cn1cncc1[C@@](N)(c1ccc(Cl)cc1)c1ccc2c(c1)c(-c1cccc(Cl)c1)cc(=O)n2C [tipifarnib]
Method in brief: as §1

[4] = compound: NC(=O)Nc1cc(-c2cccc(F)c2)sc1C(=O)N[C@H]1CCCNC1
Method in brief: as §1

[5] = compound: NC(=O)c1cnc(N[C@@H]2CCCC[C@@H]2N)nc1Nc1cccc(-n2nccn2)c1
Method in brief: as §1

[6] = compound: NC1(c2ccc(-c3nc4ccn5c(=O)[nH]nc5c4cc3-c3ccccc3)cc2)CCC1
Method in brief: as §1

Measured: log2 fold change

PRKCSH isoform 2 (UniProt P14314)
Chain of UniProt P14314 (P14314 whole entry, looked up): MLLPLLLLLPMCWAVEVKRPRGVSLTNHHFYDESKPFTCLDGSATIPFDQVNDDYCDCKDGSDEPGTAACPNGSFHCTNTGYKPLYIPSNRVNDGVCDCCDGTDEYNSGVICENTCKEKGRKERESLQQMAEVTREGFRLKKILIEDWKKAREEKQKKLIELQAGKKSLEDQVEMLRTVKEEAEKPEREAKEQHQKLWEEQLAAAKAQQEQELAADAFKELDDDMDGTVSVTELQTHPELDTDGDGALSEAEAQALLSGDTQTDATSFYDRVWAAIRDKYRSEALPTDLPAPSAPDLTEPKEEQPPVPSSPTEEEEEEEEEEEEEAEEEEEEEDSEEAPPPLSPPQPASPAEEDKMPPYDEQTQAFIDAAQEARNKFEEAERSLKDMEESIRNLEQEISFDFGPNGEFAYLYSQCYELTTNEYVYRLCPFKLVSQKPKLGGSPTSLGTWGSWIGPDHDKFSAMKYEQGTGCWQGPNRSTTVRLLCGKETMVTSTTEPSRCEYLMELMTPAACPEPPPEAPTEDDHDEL
inactive: nilotinib -0.004 | [1] 0.099 | dasatinib 0.088 | [2] 0.116 | [3] 0.003 | quisinostat -0.157 | tipifarnib -0.081 | [4] -0.079 | [5] 0.038 | [6] -0.192

PMPCA (UniProt Q10713)
active: dasatinib 0.672
inactive: nilotinib 0.005 | [1] 0.052 | [2] 0 | [3] -0.017 | quisinostat -0.041 | tipifarnib 0.187 | [4] -0.013 | [5] -0.009 | [6] 0.003

PIK3R1 (UniProt P27986)
inactive: nilotinib -0.041 | [1] -0.072 | dasatinib -0.024 | [2] 0.058 | [3] 0.004 | quisinostat -0.027 | tipifarnib 0.039 | [4] 0.042 | [5] 0.021 | [6] 0.249

PYURF (UniProt Q96I23)
Chain of UniProt Q96I23 (Q96I23 whole entry, looked up): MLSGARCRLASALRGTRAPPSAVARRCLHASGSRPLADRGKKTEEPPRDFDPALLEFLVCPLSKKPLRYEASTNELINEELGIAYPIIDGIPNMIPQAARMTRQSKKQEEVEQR
inactive: nilotinib -0.03 | [1] 0.051 | dasatinib 0.002 | [2] 0.004 | [3] 0.048 | quisinostat 0.011 | tipifarnib -0.009 | [4] -0.075 | [5] -0.064 | [6] -0.006

PRKACB isoform 2 (UniProt P22694)
active: [1] 0.818 | [4] 0.538
inactive: nilotinib -0.076 | dasatinib 0.025 | [2] 0.091 | [3] -0.028 | quisinostat -0.033 | tipifarnib -0.063 | [5] 0.177 | [6] -0.025

PTP4A1 (UniProt Q93096)
Chain of UniProt Q93096 (Q93096 whole entry, looked up): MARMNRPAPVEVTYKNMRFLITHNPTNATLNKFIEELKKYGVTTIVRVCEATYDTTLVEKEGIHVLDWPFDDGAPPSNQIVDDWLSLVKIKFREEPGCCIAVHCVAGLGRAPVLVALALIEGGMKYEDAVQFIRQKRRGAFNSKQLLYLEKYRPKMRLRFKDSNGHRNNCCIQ
inactive: nilotinib -0.035 | [1] 0.005 | dasatinib 0.026 | [2] -0.057 | [3] 0 | quisinostat 0.151 | tipifarnib 0.011 | [4] -0.059 | [5] -0.011 | [6] -0.029

PPP1R8 (UniProt Q12972)
Chain of UniProt Q12972 (Q12972 whole entry, looked up): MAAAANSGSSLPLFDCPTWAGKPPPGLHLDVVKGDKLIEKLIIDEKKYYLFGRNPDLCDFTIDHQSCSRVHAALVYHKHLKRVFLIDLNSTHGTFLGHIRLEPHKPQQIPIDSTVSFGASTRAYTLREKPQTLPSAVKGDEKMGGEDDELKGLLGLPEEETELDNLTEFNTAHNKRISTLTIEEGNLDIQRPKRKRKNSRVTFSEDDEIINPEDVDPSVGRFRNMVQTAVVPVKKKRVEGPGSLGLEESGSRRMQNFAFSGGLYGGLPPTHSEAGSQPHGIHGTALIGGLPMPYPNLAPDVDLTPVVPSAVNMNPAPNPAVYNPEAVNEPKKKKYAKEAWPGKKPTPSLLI
inactive: nilotinib 0.004 | [1] -0.011 | dasatinib 0.03 | [2] 0.034 | [3] 0.025 | quisinostat -0.023 | tipifarnib 0.013 | [4] -0.007 | [5] 0.01 | [6] -0.024

PPP3CA isoform 2 (UniProt Q08209)
active: nilotinib 0.241
inactive: [1] 0.121 | dasatinib 0.027 | [2] -0.082 | [3] -0.03 | quisinostat -0.051 | tipifarnib 0.037 | [4] 0.048 | [5] -0.005 | [6] -0.002

PRMT7 (UniProt Q9NVM4)
inactive: nilotinib 0.039 | [1] -0.01 | dasatinib 0.032 | [2] -0.029 | [3] -0.032 | quisinostat -0.041 | tipifarnib -0.011 | [4] 0.023 | [5] 0.028 | [6] 0.025

PRKCA (UniProt P17252)
active: [5] 0.408
inactive: nilotinib -0.008 | [1] 0.227 | dasatinib -0.028 | [2] 0.095 | [3] -0.056 | quisinostat -0.035 | tipifarnib 0 | [4] -0.067 | [6] -0.006

PRKRA (UniProt O75569)
Chain of UniProt O75569 (O75569 whole entry, looked up): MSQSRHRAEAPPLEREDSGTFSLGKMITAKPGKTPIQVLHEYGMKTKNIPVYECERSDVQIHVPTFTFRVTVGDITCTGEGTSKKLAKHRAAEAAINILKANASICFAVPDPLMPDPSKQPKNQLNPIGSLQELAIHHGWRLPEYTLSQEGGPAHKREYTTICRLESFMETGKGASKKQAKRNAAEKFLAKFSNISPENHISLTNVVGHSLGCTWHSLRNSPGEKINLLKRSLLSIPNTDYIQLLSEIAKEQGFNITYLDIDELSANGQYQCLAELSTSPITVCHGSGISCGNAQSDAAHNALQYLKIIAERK
inactive: nilotinib 0 | [1] -0.001 | dasatinib -0.01 | [2] 0.034 | [3] 0.029 | quisinostat -0.058 | tipifarnib 0.016 | [4] 0.036 | [5] 0.012 | [6] -0.043

PSMB9 (UniProt P28065)
inactive: nilotinib 0.019 | [1] 0.092 | dasatinib -0.031 | [2] -0.098 | [3] -0.033 | quisinostat -0.213 | tipifarnib 0.024 | [4] 0.027 | [5] 0.034 | [6] -0.076

POLR2F (UniProt P61218)
inactive: nilotinib 0.023 | [1] -0.019 | dasatinib 0.274 | [2] 0.107 | [3] -0.015 | quisinostat -0.034 | tipifarnib 0.015 | [4] 0.008 | [5] -0.052 | [6] -0.021

PHKG2 (UniProt P15735)
Chain of UniProt P15735 (P15735 whole entry, looked up): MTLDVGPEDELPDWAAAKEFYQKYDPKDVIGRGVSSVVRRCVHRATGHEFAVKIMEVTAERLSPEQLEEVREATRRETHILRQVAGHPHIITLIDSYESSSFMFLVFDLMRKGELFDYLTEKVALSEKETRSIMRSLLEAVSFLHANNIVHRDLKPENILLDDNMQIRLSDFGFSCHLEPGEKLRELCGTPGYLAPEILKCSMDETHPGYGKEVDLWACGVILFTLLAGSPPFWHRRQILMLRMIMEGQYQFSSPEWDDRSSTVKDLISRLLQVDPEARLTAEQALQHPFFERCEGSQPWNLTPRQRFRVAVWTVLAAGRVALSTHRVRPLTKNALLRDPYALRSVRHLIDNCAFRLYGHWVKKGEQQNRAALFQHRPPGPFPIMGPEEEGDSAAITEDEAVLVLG
active: [1] 0.598 | [4] 0.979
inactive: nilotinib -0.022 | dasatinib -0.03 | [2] 0.046 | [3] 0.037 | quisinostat -0.069 | tipifarnib 0.038 | [5] -0.042 | [6] -0.073

PPP2CA (UniProt P67775)
inactive: nilotinib -0.009 | [1] 0.037 | dasatinib 0.017 | [2] 0.009 | [3] 0.057 | quisinostat 0.185 | tipifarnib 0.024 | [4] -0.093 | [5] -0.008 | [6] 0.023

PXMP4 (UniProt Q9Y6I8)
Chain of UniProt Q9Y6I8 (Q9Y6I8 whole entry, looked up): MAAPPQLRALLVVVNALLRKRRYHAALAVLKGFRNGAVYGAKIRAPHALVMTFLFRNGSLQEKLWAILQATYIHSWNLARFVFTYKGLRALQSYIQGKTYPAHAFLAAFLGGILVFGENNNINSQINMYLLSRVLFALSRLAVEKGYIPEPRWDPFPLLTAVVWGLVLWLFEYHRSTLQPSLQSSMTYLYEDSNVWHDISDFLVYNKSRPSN
inactive: nilotinib -0.011 | [1] 0.014 | dasatinib 0.078 | [2] 0.013 | [3] -0.092 | quisinostat -0.146 | [4] 0.018 | [5] -0.018 | [6] -0.215
active: tipifarnib 0.846

PRAME (UniProt P78395)
Chain of UniProt P78395 (P78395 whole entry, looked up): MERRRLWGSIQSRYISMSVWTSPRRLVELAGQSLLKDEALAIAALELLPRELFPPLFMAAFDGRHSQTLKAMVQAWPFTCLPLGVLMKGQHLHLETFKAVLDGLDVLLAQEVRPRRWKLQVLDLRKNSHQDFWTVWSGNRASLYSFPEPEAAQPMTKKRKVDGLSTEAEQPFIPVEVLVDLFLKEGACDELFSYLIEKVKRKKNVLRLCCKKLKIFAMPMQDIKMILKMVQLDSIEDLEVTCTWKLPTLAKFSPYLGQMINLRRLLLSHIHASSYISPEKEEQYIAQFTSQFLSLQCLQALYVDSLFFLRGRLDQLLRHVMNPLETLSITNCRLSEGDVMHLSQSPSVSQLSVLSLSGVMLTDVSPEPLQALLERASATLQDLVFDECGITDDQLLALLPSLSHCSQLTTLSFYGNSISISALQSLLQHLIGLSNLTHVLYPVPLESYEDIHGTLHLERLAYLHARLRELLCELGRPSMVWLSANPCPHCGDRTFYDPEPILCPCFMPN
inactive: nilotinib 0.028 | [1] 0.005 | dasatinib -0.004 | [2] 0.001 | [3] -0.017 | quisinostat -0.081 | tipifarnib -0.007 | [4] 0.053 | [5] -0.01 | [6] -0.006

PHKB isoform 3 (UniProt Q93100)
inactive: nilotinib -0.007 | [1] 0.121 | dasatinib -0.023 | [2] 0.001 | [3] 0.008 | quisinostat -0.063 | tipifarnib -0.035 | [5] 0.004 | [6] -0.058
active: [4] 0.28

PCBP3 (UniProt P57721)
inactive: nilotinib 0.015 | [1] -0.022 | dasatinib -0.005 | [2] 0.018 | [3] -0.025 | quisinostat -0.004 | tipifarnib 0 | [4] -0.023 | [5] -0.014 | [6] 0.012

PCBD2 (UniProt Q9H0N5)
Chain of UniProt Q9H0N5 (Q9H0N5 whole entry, looked up): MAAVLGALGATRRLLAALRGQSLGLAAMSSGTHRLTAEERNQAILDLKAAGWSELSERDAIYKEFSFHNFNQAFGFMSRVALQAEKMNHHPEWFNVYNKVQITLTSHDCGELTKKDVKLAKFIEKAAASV
inactive: nilotinib 0.01 | [1] -0.045 | dasatinib 0.011 | [2] -0.063 | [3] 0.051 | quisinostat -0.08 | tipifarnib -0.101 | [4] 0.033 | [5] 0.069 | [6] -0.066

PHKA1 (UniProt P46020)
inactive: nilotinib -0.059 | [1] 0.14 | dasatinib -0.138 | [2] -0.007 | [3] 0.029 | quisinostat -0.072 | tipifarnib -0.021 | [5] 0.091 | [6] -0.053
active: [4] 0.272

POLA1 (UniProt P09884)
inactive: nilotinib -0.022 | [1] -0.01 | dasatinib 0.011 | [2] 0.017 | [3] 0.009 | quisinostat -0.028 | tipifarnib -0.001 | [4] 0.029 | [5] 0.001 | [6] 0.008

PDPK1 (UniProt O15530)
inactive: nilotinib -0.093 | [1] 0.314 | dasatinib -0.014 | [2] -0.093 | [3] 0 | quisinostat -0.094 | tipifarnib -0.011 | [5] 0.019 | [6] -0.059
active: [4] 0.619

PLIN2 (UniProt Q99541)
Chain of UniProt Q99541 (Q99541 whole entry, looked up): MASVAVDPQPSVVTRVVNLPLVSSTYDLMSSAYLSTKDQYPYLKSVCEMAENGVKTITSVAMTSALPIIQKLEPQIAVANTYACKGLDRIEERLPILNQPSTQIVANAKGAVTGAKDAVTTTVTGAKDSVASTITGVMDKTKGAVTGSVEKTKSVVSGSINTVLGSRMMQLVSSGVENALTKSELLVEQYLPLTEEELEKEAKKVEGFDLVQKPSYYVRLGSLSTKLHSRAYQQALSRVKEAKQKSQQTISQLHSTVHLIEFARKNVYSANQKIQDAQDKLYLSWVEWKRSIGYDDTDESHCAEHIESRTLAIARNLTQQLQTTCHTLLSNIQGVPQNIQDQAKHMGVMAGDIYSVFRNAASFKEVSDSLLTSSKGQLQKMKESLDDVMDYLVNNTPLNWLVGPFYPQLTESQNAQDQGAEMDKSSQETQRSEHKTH
inactive: nilotinib 0.088 | [1] -0.012 | dasatinib -0.092 | [2] 0 | [3] 0.008 | quisinostat -0.031 | tipifarnib -0.153 | [4] 0.038 | [5] -0.003 | [6] -0.018

PGLS (UniProt O95336)
inactive: nilotinib 0.008 | [1] -0.021 | dasatinib 0.001 | [2] 0.168 | [3] 0.022 | quisinostat 0.017 | tipifarnib -0.013 | [4] -0.017 | [5] -0.073 | [6] 0.014

PCBP2 isoform 3 (UniProt Q15366)
inactive: nilotinib 0.019 | [1] -0.012 | dasatinib -0.019 | [2] 0.015 | [3] 0.039 | quisinostat 0.044 | tipifarnib 0.005 | [4] 0 | [5] 0.005 | [6] 0.072

PDCD4 (UniProt Q53EL6)
Chain of UniProt Q53EL6 (Q53EL6 whole entry, looked up): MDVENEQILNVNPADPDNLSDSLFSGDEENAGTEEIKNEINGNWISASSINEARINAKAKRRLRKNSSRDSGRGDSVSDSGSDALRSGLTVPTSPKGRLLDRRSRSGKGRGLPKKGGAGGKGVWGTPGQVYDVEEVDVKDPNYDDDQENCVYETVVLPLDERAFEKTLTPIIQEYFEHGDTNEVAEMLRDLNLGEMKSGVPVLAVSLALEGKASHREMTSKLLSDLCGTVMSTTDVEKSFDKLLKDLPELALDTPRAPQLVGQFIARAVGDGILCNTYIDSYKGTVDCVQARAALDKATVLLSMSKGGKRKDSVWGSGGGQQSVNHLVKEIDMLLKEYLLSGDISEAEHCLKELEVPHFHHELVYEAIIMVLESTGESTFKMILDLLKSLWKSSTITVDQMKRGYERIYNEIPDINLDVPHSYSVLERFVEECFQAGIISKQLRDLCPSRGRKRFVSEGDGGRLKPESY
inactive: nilotinib 0.028 | [1] 0.019 | dasatinib -0.026 | [2] 0.035 | [3] 0.005 | quisinostat -0.044 | tipifarnib -0.008 | [4] -0.01 | [5] 0.009 | [6] -0.013

PDE2A (UniProt O00408)
inactive: nilotinib 0.021 | [1] -0.033 | dasatinib 0.042 | [2] -0.008 | [3] 0.035 | quisinostat 0.026 | tipifarnib 0.042 | [4] 0.006 | [5] 0.08 | [6] -0.184

PPOX (UniProt P50336)
inactive: nilotinib 0.227 | [1] -0.001 | dasatinib 0.086 | [2] 0.054 | [3] -0.004 | quisinostat 0.129 | tipifarnib -0.012 | [4] -0.019 | [5] -0.008 | [6] -0.036

PRC1 (UniProt O43663)
inactive: nilotinib 0.013 | [1] -0.008 | dasatinib -0.012 | [2] -0.007 | [3] 0.05 | quisinostat -0.035 | tipifarnib -0.011 | [4] 0.009 | [5] -0.002 | [6] -0.044

PDE4DIP isoform 4 (UniProt Q5VU43)
inactive: nilotinib -0.026 | [1] 0.004 | dasatinib 0.007 | [2] -0.015 | [3] -0.029 | quisinostat -0.083 | tipifarnib -0.032 | [4] -0.018 | [5] -0.034 | [6] -0.011

PTGR2 (UniProt Q8N8N7)
Chain of UniProt Q8N8N7 (Q8N8N7 whole entry, looked up): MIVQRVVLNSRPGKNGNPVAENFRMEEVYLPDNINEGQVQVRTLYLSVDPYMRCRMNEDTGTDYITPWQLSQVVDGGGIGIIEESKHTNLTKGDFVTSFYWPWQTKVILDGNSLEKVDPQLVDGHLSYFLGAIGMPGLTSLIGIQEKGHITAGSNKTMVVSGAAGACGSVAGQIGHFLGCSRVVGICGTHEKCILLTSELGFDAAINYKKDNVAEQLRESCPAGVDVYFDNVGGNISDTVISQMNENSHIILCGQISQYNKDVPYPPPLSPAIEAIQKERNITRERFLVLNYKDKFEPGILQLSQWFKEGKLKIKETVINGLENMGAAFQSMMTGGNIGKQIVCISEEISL
inactive: nilotinib 0.024 | [1] -0.044 | dasatinib 0.012 | [2] 0.025 | [3] 0.024 | quisinostat -0.008 | tipifarnib 0.034 | [4] -0.011 | [5] -0.002 | [6] 0.011

PPFIA2 (UniProt O75334)
inactive: nilotinib -0.046 | [1] 0.027 | dasatinib -0.064 | [2] -0.022 | [3] 0.01 | quisinostat -0.238 | tipifarnib -0.029 | [4] 0.017 | [5] 0.024 | [6] -0.089

PPCDC (UniProt Q96CD2)
Chain of UniProt Q96CD2 (Q96CD2 whole entry, looked up): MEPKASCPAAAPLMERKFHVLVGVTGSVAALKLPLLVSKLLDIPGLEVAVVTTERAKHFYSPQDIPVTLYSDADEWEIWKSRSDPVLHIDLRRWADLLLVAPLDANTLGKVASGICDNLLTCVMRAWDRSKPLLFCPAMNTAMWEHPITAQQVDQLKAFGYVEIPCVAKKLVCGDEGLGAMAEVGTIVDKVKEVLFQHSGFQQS
inactive: nilotinib -0.002 | [1] -0.014 | dasatinib -0.06 | [2] -0.017 | [3] -0.04 | quisinostat -0.015 | tipifarnib 0.022 | [4] 0.013 | [5] 0 | [6] 0.047
